This passage reports IC90 results from ChEMBL document CHEMBL1201862, “PubChem BioAssay data set” (2004).

Measured potencies and affinities stand elsewhere.

This assay is described as follows: M. tuberculosis growth inhibition, dose response, 7H9 media, purified and synthesized compounds, set 5 (AID 504903). Format: functional.
Take `CNC(=O)CSc1nc2ccccc2c(=O)[nH]1`: the IC90 was > 100 µM (active).

In the case of `Cc1[nH]c2ccccc2c1C(=O)COC(=O)c1ccc([N+](=O)[O-])s1`, the concentration for an effect of 90% (IC90) is > 50.5 µM (active).

Take `CCCc1cc(C(N)=S)ccn1`: the IC90 was > 100 µM (active).

As to `O=C(CSc1ccccn1)NC1CCCCC1`, the IC90 is > 100 µM (active).

A word on the IC90: it is the concentration needed for an effect of 90%.
